# Assay outcomes deposited in PubChem by Broad Institute.
# rRNA inh HTS: inhibits bacterial ribosomal RNA function over humanized ribosomes | E. coli WT GFP vs humanized-ribosome RFP mutants, fluorescence, 24 h; stronger effect = lower value; DMSO median 0, no signal -100 | GFP signal change (wild-type ribosome), % (test concentration not listed) | AID 720706 | 1.6% of 350,000 active;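 active = significant combined selectivity score with lowered wild-type GFP, culture density cut under 30%, mutant RFP and density less affected; inactive = any of these conditions unmet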
# Wnt bcat act: activates Wnt/beta-catenin signaling in a reporter cell assay | activator, plate reader | activation, % at 9.35 µM | 1.2% of 300,000 active | AID 743398; in the data active = activation above about 30%, passing the limit was not always enough; inconclusive = no clear call, values can overlap the other calls;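 also: 0% = neutral control wells and 100% = positive control wells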
# esBAF inh: SWI/SNF esBAF complex inhibition | mouse ES cells, Bmi1-luciferase knock-in reporter, 24 h; 100% = twice the neutral-well signal | reporter increase, % at 12.5 µM | 2% of 350,000 active | AID 602393; in the data active = activation above about 40%; inconclusive = no clear call, values can overlap the other calls;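 also: 0% = median of the plate's neutral control wells and 100% = double that signal; a rise in the Bmi1 reporter signal indicates esBAF inhibition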
# MITF TRPM1 HTS: activators of MITF-driven TRPM1 promoter activity in SK-MEL-5 cells. SK-MEL-5 TRPM1-promoter luciferase, 24 h; % of positive control, neutral wells = 0. activation, % at 12.5 µM. 0.75% of 300,000 active;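 active = mean activation of at least 80% with every replicate also reaching 80%; inconclusive = mean reaches 80% but some replicate falls short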;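 also: 0% = neutral control wells and 100% = parthenolide positive control wells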
# AF4-AF9 inh: inhibitors of human MLL-AF4/AF9 interaction; inhibition, % at 10 µM; P42568; 0.47% of 350,000 active; AlphaScreen, biotin-AF4 peptide binding to FLAG-AF9;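 active = every replicate reaching a set inhibition limit, whatever the replicate mean, cut at about 25% in these data; inconclusive = mean inhibition reaches that limit but some replicates miss it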;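 also: 0% = plate neutral control median and 100% = total signal loss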
# Target sequence (P42568 whole entry, looked up): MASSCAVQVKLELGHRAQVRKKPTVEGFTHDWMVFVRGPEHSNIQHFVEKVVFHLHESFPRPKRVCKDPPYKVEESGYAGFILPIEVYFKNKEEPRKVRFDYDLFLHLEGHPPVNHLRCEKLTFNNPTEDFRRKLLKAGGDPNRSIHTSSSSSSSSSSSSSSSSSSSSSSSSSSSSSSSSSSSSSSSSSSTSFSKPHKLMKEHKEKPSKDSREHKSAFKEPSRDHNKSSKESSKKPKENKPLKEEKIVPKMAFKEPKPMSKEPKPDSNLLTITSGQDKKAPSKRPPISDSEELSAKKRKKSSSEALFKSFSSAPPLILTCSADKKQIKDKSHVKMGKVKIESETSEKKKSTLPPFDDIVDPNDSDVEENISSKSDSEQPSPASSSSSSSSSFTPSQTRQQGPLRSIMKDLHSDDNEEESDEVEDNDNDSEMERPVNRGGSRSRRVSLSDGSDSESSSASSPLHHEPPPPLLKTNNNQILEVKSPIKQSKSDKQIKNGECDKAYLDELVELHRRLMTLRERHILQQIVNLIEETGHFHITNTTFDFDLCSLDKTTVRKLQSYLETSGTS
# * hit, by the source's call; ? = inconclusive; . = no result shown. Hits are enriched below; roughly 3.7% of the tested compounds scored in any of these assays.
SMILES,rRNA inh HTS,Wnt bcat act,esBAF inh,MITF TRPM1 HTS,AF4-AF9 inh
CCOc1ccc(N(C)C(=O)CCc2nnc3ccc(N4CCCC4)nn23)cc1,-1,0,0,-8,-2
Cc1ccc(C2=NN(S(=O)(=O)c3ccccc3)C(c3ccccc3O)C2)cc1 (configuration not stated),-47,22,.,-1,11
COc1ccccc1C(=O)Nc1ccc(Br)cc1C,3,37*,39,40,-1
Nc1[nH]c(C(=O)c2ccccc2)c(-c2ccc(Cl)cc2Cl)c1C(=O)c1ccc(Cl)cc1,-9,-2,.,.,-1
CCN(CC)c1ccc(NC(=O)/C=C\c2ccccc2Cl)cc1,.,.,37,96*,.
O=C(Nc1ccc(N2CCOCC2)c(Cl)c1)c1cccnc1Cl,.,-4,15,11,.
COC(=O)N/N=C\c1ccc(OC(=O)c2ccco2)cc1,12,-13,.,6,-1
O=C(Nc1ccc(Nc2ccccc2)cc1)c1ccccc1F,-8,-1,52*,.,7
O=C(COc1ccc(Cl)cc1Cl)N/N=C/c1ccc[nH]1,-22*,-12,20,17,6
Cc1onc(NC(=O)NC(=O)c2c(F)cccc2Cl)c1Br,-14,-2,-8,5,0
CC(=O)Oc1ccc(N(C(C)=O)S(=O)(=O)c2ccccc2)c2ccccc12,1,8,-3,.,-2
COc1cc2c(cc1NC(=O)c1cccnc1)oc1ccccc12,.,.,72*,71,.
Cc1ccccc1Cn1nnc(-c2ccc3c(c2)OCO3)n1,.,.,51*,70,.
Cc1csc(NC(=O)c2cc(C)on2)n1,5,40*,2,55,-7
CCN(CC)c1ccc(NC(=O)CN(C)Cc2cccs2)cc1,-7,1,-1,-1,27*
COc1cc(N)c(Cl)cc1C(=O)OCC(=O)Nc1ccc(N2CCOCC2)cc1,-5,1,-4,-6,2
CN(C)CCNc1ccc2nnn3c4ccc(O)cc4c(=O)c1c23,-26,0,.,-27,-4
Cn1cc(Br)c(C(=O)NN2C(=O)C3C4C=CC(C5CC45)C3C2=O)n1 (configuration not stated),5,-3,.,-4,-1
Cc1nn(C(=O)c2cc3sccc3[nH]2)c(C)c1C,11,2,84*,45,3
N#Cc1ccc(-c2ccc3c(c2)[C@H]2[C@H](CCN2C(=O)C2CCCCC2)[C@@H](CO)N3)cc1,-26,.,-4,.,-3
O=C(COc1ncnc2scc(-c3ccc(F)cc3)c12)NCc1ccco1,.,.,-3,-14,.
CCc1cc(CNC(=O)c2cc(COc3ccc(C)nc3)on2)on1,4,22,60*,35,-2
Cc1cc(COc2ccccc2)oc1C(=O)O,3,1,51*,.,-4
Clc1ccc(-c2csc(=Nc3cccnc3)n2CCCn2ccnc2)cc1Cl,.,-3,.,4,47*
CN(C)/N=C/c1ccc(N2CCOCC2)cc1,-17*,1,23,50,2
SMILES,rRNA inh HTS,Wnt bcat act,esBAF inh,MITF TRPM1 HTS,AF4-AF9 inh
O=C(N/N=C/c1ccccc1O)C1SCCCS1,-14*,0,.,-2,-4
CCOc1cccc(-c2cnc3cccnn23)c1,5,3,61*,.,-13
CN=C(c1ccco1)n1c(=S)nc(-c2ccco2)n(C)c1=S,.,0,9,-8,.
CCOC(=O)c1c(NC(=O)CN(CC)CC)sc2c1CCC2,-18,.,-3,8,1
Cc1ccc(N2CCN(c3ccc(NCc4nc5ccccc5n4C)cc3)CC2)cc1,-3,1,.,1,12
O=C(CSc1nc2[nH]ncc2c(=O)[nH]1)Nc1ccc(Cl)c(Cl)c1,-13,4,.,-5,-1
CCCCCCSc1nsc(NC(C)=O)n1,1,.,60*,67,.
CC(C)(C)C1=C(C#N)C(c2ccncc2)C(C#N)=C(N)O1 (configuration not stated),15,0,-11,-10,-4
COc1cc(OC)c(C(=O)Nc2ccc3ccccc3c2)cc1OC,.,.,54*,72,.
Cc1ccc(NC(=O)C2CCN(C(=O)NC3CCCCC3)CC2)cc1Cl,.,.,5,.,.
COc1cc(OC)c2c(c1)OC(=O)CC2c1ccc(C)cc1 (configuration not stated),-22,-2,-13,-1,0
OC(COc1ccc(OCc2ccccc2)cc1)CN1CCCCC1 (configuration not stated),.,.,14,88*,.
O=C(NCCN1CCOCC1)[C@@]1(Cc2ccccc2)COC(c2ccc(OCCCO)cc2)=N1,.,.,.,.,0
CCCC(=O)Nc1ccc2c(c1)C(=O)N(C)[C@@H]1CC[C@H](CC(=O)NCC3CCCCC3)O[C@H]1CO2,-2,.,-5,.,-2
O=C(NC(=S)Nc1cccc(CO)c1)c1ccc(-c2ccccc2)cc1,-5,11,.,20,0
O=C(COc1ccc2ccccc2c1)Nc1nccs1,-22*,-1,.,36,-2
CC(=O)Nc1ccc2c(c1)CCc1ccccc1-2,-7,17,7,37,-4
C/C(=N\NC(=O)c1ccc2c(c1)OCO2)c1ccc2c(c1)OCO2,9,18,52*,18,-3
Cc1cc(C2(c3ccc(O)c(C)c3)C(=O)N(C)c3ccc(Br)cc32)ccc1O,-40*,0,-2,.,0
Oc1ccc(NC(=S)Nc2ccc(F)cc2)cc1,-4,-1,3,.,-1
COc1cc2cc(C(=O)NCCc3c[nH]c4ccccc34)c(N)nc2cc1OC,-31*,-3,.,.,2
Cc1cccnc1NC(=O)COc1ccc2c(c1)CCC2,10,17,57*,100*,0
O=C1CS(=O)(=O)C(c2cccc([N+](=O)[O-])c2)N1c1ccccc1 (configuration not stated),.,.,.,.,-2
Cc1ccc(Nc2ncccc2C(N)=O)cc1[N+](=O)[O-],-25,70*,.,91*,2
Cc1cc(F)ccc1S(=O)(=O)Nc1ccccc1C(=O)NCc1cccnc1,-24*,-1,.,7,-3
O=C1NC[C@H](CCCCN2C[C@H](Cc3ccccc3)N(CCc3ccc(O)cc3)C(=O)C2=O)N(CCc2ccccc2)C1=O,-18*,-1,.,.,1
CC(C)CN1C(=O)c2ccc(NC(=O)c3ccccc3F)cc2C1=O,.,.,47*,69,.
Cc1onc(-c2c(Cl)cccc2Cl)c1C(=O)Nc1ccc(C(N)=O)cc1,.,2,-4,10,5
CCCC(=O)Nc1ccc2c(c1)Cc1ccccc1-2,6,4,58*,63,-5
CCc1cccc(C)c1NC(=O)C1CCCO1 (configuration not stated),.,2,-10,11,.
